The values that follow come from PubChem BioAssay AID1259415 (National Center for Advancing Translational Sciences (NCATS), 2018).

In all, about 410,000 compounds went through this assay and about 18,000 (4.4%) were called active. Inconclusive results (about 7%) are left out. Only a selection was taken, and actives are over-represented in it overall. Unmarked numbers belong to inactive results. Cut-off read from the data, not from the text of the source: active = activity change below about -60%; inconclusive = no clear call, values can overlap the other calls; inactive = above about -39%.
% is set by controls: 0 for no effect and ±100 for the full control effect.

The test is described as follows: qHTS Assay for inhibitors of the human cytomegalovirus (HCMV). The settings on record: HFF cells, HCMV-luciferase reporter, 72 h; at 57.5 µM; active compounds read low. In outline: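 Steps: HFFs plated, 16 h 37C; compounds added; HCMV-luciferase added to MOI 1 PFU/cell; 72 h 37C; OneGlo reagent, 5 min room temperature; luminescence read, normalized to controls.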
Consider `CCCNC(=O)c1ccc2c(c1)ncn2-c1ccc(C)cc1C`, for which the activity change, negative = inhibition is -6.25%.
On to `NNc1cccc(C=Cc2ccccc2)cc1=O`, for which the activity change, negative = inhibition is 34%.
`O=C(CSc1ncc(-c2ccccc2)[nH]1)Nc1ccc(F)cc1F`: the activity change, negative = inhibition is -18.3%.
The same measure for `CC1(C)CC(=O)C=C(c2ccc(Cl)c(C(F)(F)F)c2)C1`: -4.75%.
Consider `Cc1ccc(S(=O)(=O)N(CC(=O)NCc2ccco2)c2ccccc2C)cc1`, for which the activity change, negative = inhibition is -14.7%.
Regarding `COC(=O)c1cc(=O)n(-c2c(Cl)cc(C(F)(F)F)cc2Cl)[nH]1`, the activity change, negative = inhibition is 31.8%.
Then `COc1ccc(NC(=O)C2(C)Cc3c(-c4ccc(C(N)=O)cc4)ccnc3O2)cc1` (stereo not given), with 32.9%.
For the compound `COc1cccc(NC(=O)c2csnn2)c1`, the activity change, negative = inhibition is 24.9%.
The same measure for `C#CCN(C[C@H]1[C@H](OC(=O)NC2CCCC2)[C@H](OC(=O)NC2CCCC2)C[C@H]2C(=O)N(c3ccccc3)C(=O)[C@@H]12)S(=O)(=O)c1ccc(C)cc1`: -6.21%.
Turning to `CCc1nc2nc(C)cc(Nc3ccc(F)c(Cl)c3)n2n1`, the activity change, negative = inhibition was -29.5%.
The same measure for `CCOc1ccc(Nc2oc(/C=C/c3ccc(F)cc3)nc2C#N)cc1`: 11.4%; for `NC(c1csc(NC(=O)Nc2ccccc2Oc2ccccc2)n1)c1ccccc1Cl` (stereo not given): -24.7%.
Turning to `Cc1ccc2nc(/C(C#N)=C/c3ccc(-c4ccc(C(=O)OC(C)C)cc4)o3)[nH]c2c1`, the activity change, negative = inhibition is 41%.
Turning to `Cc1ccccc1-c1csc(C(O)c2cccc(Cl)c2)n1` (stereo not given), the activity change, negative = inhibition is -10.3%.
Take `O=C(COc1ccccc1Cl)Nc1ccccc1C(=O)NC1CC1`: the activity change, negative = inhibition was -2.06%.
As for `Cc1cccc(OCCCC(=O)Nc2sc3c(c2C(N)=O)CCC(C)C3)c1` (stereo not given), the activity change, negative = inhibition was -6.01%.
Regarding `CSc1ccc(CCNC(=O)c2ccc3c(c2)nc2n3CCOC2)cc1`, the activity change, negative = inhibition is 11.7%.
Regarding `COc1ccccc1-c1noc(-c2ccc(NCc3ccccc3)c([N+](=O)[O-])c2)n1`, the activity change, negative = inhibition was 0.104%.
For the compound `CS/C(=C\[N+](=O)[O-])Nc1ccc(C)cc1`, the activity change, negative = inhibition was -61.4% (active).
For `O=C1C(C=NCC2CCCO2)=C(O)c2ccccc21` (stereo not given), the activity change, negative = inhibition is 69.7%.
As for `Cc1noc(/C=C/c2ccco2)c1S(=O)(=O)N1CCC(C(=O)N2CCc3ccccc32)CC1`, the activity change, negative = inhibition is 47.1%.
Regarding `CCOc1ccc(S(=O)(=O)Nc2ccncc2)c(C)c1C`, the activity change, negative = inhibition is -26.1%.
Regarding `CCOC(=O)c1c(S(=O)(=O)N2CCC(C(=O)NCc3ccccc3OC)CC2)c(C)n(C)c1C`, the activity change, negative = inhibition is 9.09%.
Consider `CCCCN1C(=O)c2[nH]nc(-c3ccccc3O)c2C1c1cccc(OCc2ccccc2)c1` (stereo not given), for which the activity change, negative = inhibition was -19%.
Then `O=C(NNc1ccccc1Cl)C(O)(c1cccc(C(F)(F)F)c1)c1cccc(C(F)(F)F)c1`, with -100% (active); and `CCC(Sc1nnc(-c2ccc(OC)cc2)c(-c2ccc(OC)cc2)n1)C(=O)NC1CCCCC1` (stereo not given), with 5.23%; and `COc1ccc(/C=N/n2c(C)cc(C)cc2=O)cc1`, with -24.9%.
Consider `COC(=O)c1c(C)oc(C)c1S(=O)(=O)NCc1ccc(Cl)cc1`, for which the activity change, negative = inhibition is -3.12%.
As to `CC1CCc2noc(NC(=O)c3ccc([N+](=O)[O-])cc3)c2C1` (stereo not given), the activity change, negative = inhibition is 26.6%.
For the compound `CC(Nc1ccccc1)c1cccnc1` (stereo not given), the activity change, negative = inhibition was 4.97%.
In the case of `CCNS(=O)(=O)c1ccc(CCC(=O)N2CCN(c3cc(Cl)ccc3C)CC2)cc1`, the activity change, negative = inhibition was -68.5% (active).
In the case of `COc1cccc(CNc2nc(NCc3ccccc3OC)nc3ccsc23)c1`, the activity change, negative = inhibition is -90.2% (active).
In the case of `Cc1ccc(OCC(=O)N2CCN(C(=O)c3cccnc3)CC2)cc1`, the activity change, negative = inhibition is -12.6%.
The same measure for `O=C(CSc1nnc(N2CCOCC2)n1-c1cccc(F)c1)N1CCN(c2ccccn2)CC1`: -18.8%.
The same measure for `O=C1CCCN1CCCNC(=S)Nc1ccc(F)c(Cl)c1`: -22.1%.
Consider `CC(C)c1ccc(NC(=O)CN(C)S(=O)(=O)c2ccc3c(c2)c(=O)n(C)c(=O)n3C)cc1`, for which the activity change, negative = inhibition was -106% (active).
For `O=C(Nc1cccc2c1N(C(=O)c1ccco1)CCC2)c1ccco1`, the activity change, negative = inhibition was -39.1%.
Turning to `CC(=O)NC(Cc1ccc(F)c(F)c1)C(=O)NC1CCN(c2nnnn2-c2ccccc2)CC1` (stereo not given), the activity change, negative = inhibition was -16%.
As to `N#C/C(=C/c1cccc([N+](=O)[O-])c1)c1nnc2n1CCCCC2`, the activity change, negative = inhibition is -95.5% (active).
Then `COc1ccc(-c2cc(C(F)(F)F)nc(S(C)(=O)=O)n2)cc1OC`, with -98.2% (active); and `CCN(CC)C(=O)c1ccc(NC(=O)c2cc(-n3cnnc3)ccc2Cl)cc1`, with 34.8%; and `CCOc1ccccc1C(=O)NCc1ccc2c(c1)CCN2C(=O)c1ccc(F)cc1`, with -15.6%.
`O=c1c2cccnc2n(Cc2cccc(F)c2)c(=O)n1Cc1ccccc1Cl`: the activity change, negative = inhibition is -4.52%.
Turning to `COc1ccc(CCn2c(O)c(C=NC3CC3)c(=O)[nH]c2=O)cc1OC`, the activity change, negative = inhibition is -4.78%.
As to `Cc1nnc(C)n1-c1ccc(C(=O)Nc2cccc(Br)c2)cc1`, the activity change, negative = inhibition is 33.2%.
For the compound `CCOC(=O)c1cccc(NC(=O)c2ccc(F)cc2F)c1`, the activity change, negative = inhibition is 17.1%.
On to `O=C(N/C(=C\c1ccc([N+](=O)[O-])cc1)C(=O)N1CCCCC1)c1ccco1`, for which the activity change, negative = inhibition was -3.57%.
For the compound `O=C(Cn1ncn2nc(-c3cccs3)cc2c1=O)NCc1cccc(Br)c1`, the activity change, negative = inhibition was 12.3%.
Regarding `Cc1ccc(CNC(=O)CSC2=Nc3ccccc3C3=NC(C)C(=O)N23)cc1` (stereo not given), the activity change, negative = inhibition is -13.2%.
Consider `Cc1ccc(N(Cc2cc(=O)[nH]c3ccccc23)C(=O)CCl)cc1`, for which the activity change, negative = inhibition is -101% (active).
`Nc1nc(Nc2ccccc2F)nc(NC2CCCCC2)c1[N+](=O)[O-]`: the activity change, negative = inhibition is -66% (active).
As to `COc1cc(C(=O)Nc2ccc(OCc3cc(=O)n4cc(C)sc4n3)cc2)cc(OC)c1OC`, the activity change, negative = inhibition is 13.1%.
`CCc1ccc(NS(=O)(=O)c2ccc3[nH]cc(C(=O)NCCc4cccc(C)c4)c(=O)c3c2)cc1`: the activity change, negative = inhibition was 93.7%.
Turning to `O=c1nc(N/N=C/c2ccco2)cn[nH]1`, the activity change, negative = inhibition was -3.52%.
Then `O=C(CCCN1C(=O)/C(=C/c2cccs2)SC1=S)Nc1ccc(O)cc1`, with -92.8% (active); and `CCOC(=O)c1ccc(NC(=O)c2c(NCc3cccc(OC)c3)sc3c2CCC3)cc1`, with -1.86%; and `Cc1ccc(C)c(N2CCN(C(=O)CN3C(=O)COc4ccc(S(=O)(=O)N5CCCCCC5)cc43)CC2)c1`, with -10.9%.
As to `O=C(N/N=C/c1ccc(Br)o1)c1cncc(Br)c1`, the activity change, negative = inhibition was -102% (active).
The same measure for `Cc1cccc(NC(=O)NC2(C)CCS(=O)(=O)C2)c1` (stereo not given): 14.3%.
Consider `Cc1ccc(S(=O)(=O)N(C)CC(=O)N2CCc3ccccc32)cc1`, for which the activity change, negative = inhibition is -22.7%.
Take `O=S(=O)(c1ccc(Br)c2ccccc12)N1CCOCC1`: the activity change, negative = inhibition was -15%.
For `CCc1ccc(CNC(=O)c2cc3cc4ccc(OC)cc4nc3o2)cc1`, the activity change, negative = inhibition was -26.2%.
`Cc1ccnc(NC(=O)c2ccc(NC(=O)c3ccco3)cc2)c1`: the activity change, negative = inhibition was -84.7% (active).
Take `CCN(CC)S(=O)(=O)c1cc([N+](=O)[O-])ccc1N=Nc1c(O)n(C)c2ccccc12`: the activity change, negative = inhibition was -37.9%.
Regarding `O=C(CSCc1cnn(-c2ccccc2)c1-n1cccc1)NCc1ccccc1Br`, the activity change, negative = inhibition was -36.4%.
`CCOC(=O)c1cc2c(=O)n3ccccc3nc2n(CC2CCCO2)c1=NC(=O)c1ccccc1Br` (stereo not given): the activity change, negative = inhibition was 24.4%.
In the case of `CSc1nc(=O)c2c(n1C)NC(=O)CC2c1ccccc1OC(C)C` (stereo not given), the activity change, negative = inhibition was -11%.
The same measure for `CCOC(=O)c1[nH]c(C)c(CCC(=O)N2CCN(c3ccccc3)CC2)c1C`: -11%.
In the case of `CC(c1ccco1)N(C(=O)c1ccc(S(=O)(=O)N2CCCCC2)cc1)c1ccccn1` (stereo not given), the activity change, negative = inhibition was -14.3%.
Then `Cc1cc(C)nc(N2C(=O)CC(Cc3ccccc3)C2=O)n1` (stereo not given), with -1.22%; and `COc1cccc(C(c2nnnn2-c2ccc3c(c2)OCCO3)N2CCC3(CC2)C(=O)NCN3c2ccccc2)c1OC` (stereo not given), with -15.1%; and `O=C(Nc1cccc(S(=O)(=O)Nc2ccc(Cl)cc2)c1)c1ccc2c(c1)OCCO2`, with -94.5% (active).
With `Cc1nc(-c2ccc([N+](=O)[O-])cc2)c(-c2ccccc2)o1`, the activity change, negative = inhibition is -90.1% (active).
The same measure for `CCOC(=O)c1cc(-c2ccccc2)n(-c2cccc(C(=O)Nc3cc(OC)cc(OC)c3)c2)c1C`: 0%; for `Clc1cccc(-n2ncc3c(NCCc4ccccc4)ncnc32)c1`: 41.5%.
Turning to `COCCN(Cc1ccco1)C(=O)Cn1ncc2c([nH]c3ccccc32)c1=O`, the activity change, negative = inhibition was 1.17%.
`CCOc1ccc(-n2c(SCC(=O)NCc3ccccc3)nc3n[nH]c(C)c3c2=N)cc1`: the activity change, negative = inhibition is 35.6%.
With `O=C(/C=C/c1ccccc1)N1CCN(Cc2cc(=O)n3nc(-c4ccccc4F)sc3n2)CC1`, the activity change, negative = inhibition is 34.4%.
Consider `COc1ccc(CNC(=O)c2cc3c(=O)[nH]c4ccc(C)cc4c3s2)c(OC)c1`, for which the activity change, negative = inhibition is -17.4%.
In the case of `CCCCn1c(CNC(=O)C23CC4CC(CC(C4)C2)C3)nnc1SCC(=O)Nc1ccc(C)cc1`, the activity change, negative = inhibition is 13.3%.
For the compound `Cc1ccc2nc(C)c3c(c2c1)N(c1ccccc1)CC3`, the activity change, negative = inhibition is -71.1% (active).
In the case of `COc1ccc2c(c1)c(N1CCCC1=O)c(C(=O)Nc1ccccc1C(F)(F)F)n2C`, the activity change, negative = inhibition is -24.2%.
`Cc1ccc(S(=O)(=O)NC(C(=O)N2CCOCCOCCOCCOCC2)c2ccccc2)cc1` (stereo not given): the activity change, negative = inhibition was -14.3%.
As to `O=C1NC(=O)C2C1C(c1ccc([N+](=O)[O-])cc1)=NN2Cc1ccccc1` (stereo not given), the activity change, negative = inhibition is -71.6% (active).
As to `CCOC(=O)c1c(S(=O)(=O)N2CCCC(C(=O)NCc3ccc(F)cc3)C2)c(C)n(CC)c1C` (stereo not given), the activity change, negative = inhibition was -1.02%.
